# Results filed as inconclusive are left out. Active and inactive are the calls of the source. The call rests on the fitted dose curve; in most records, active means well fitted inhibition curve with a large enough effect; inconclusive means small, poorly fitted or top-dose-only effect; inactive means no such curve, though single readings can be large or run the other way.
# Assay: Confirmatory fluorescence-based thiol-reactive (MSTI) qHTS assay for identification of artifact compounds
# Settings: MSTI thiol-reactivity probe, 1 h; series mostly up to 39.2 µM
# Excerpt: PI: Alexander Tropsha Ph.D. UNC Eshelman School of Pharmacy University of North Carolina, Chapel Hill, North Carolina Hits from high-throughput screening (HTS) of chemical libraries are often false positives due to their interference with the assay detection technology. In response to this problem, we generated the largest publicly available library of chemical liabilities and developed a free webtool to predict HTS artifacts, both of which are described herein. More specifically, we generated, curated, and integrated HTS datasets for thiol reactivity, redox activity, and luciferase (firefly and nano) activity. Using these curated datasets, we developed and validated several Quantitative Structure-Interference Relationship (QSIR) models to predict nuisance behavior. […] These models were employed for virtual profiling of the National Center for Advancing Translational Science's (NCATS) in-house library, and 256 compounds for each assay were selected for the experimental validation of nuisance behavior. The BA for these external predictions ranged from 58 to 78% for compounds within the applicability domains of the models. […] The models developed in this study, along with aggregation models previously developed by our group (SCAM Detective) were implemented in "Liability Predictor," an online tool which may be used as part of chemical library design or for triaging HTS hits. Both the models and the curated datasets are publicly available at https://liability.mml.unc.edu/.
# PROTOCOL TABLE SEQUENCE No. (e.g., 1, 2, 3, etc.); PARAMETER (e.g., Cells, Incubation, Reagent, etc.); VALUE; DESCRIPTION. 1; Reagent; 4 uL; […]. 2; Compounds and control; 16 nL; Kalypsis pin tool (Wako USA) equipped with a 1536-well pin head. 3; Incubation; 1 hour. 4; Detection; Fluorescence, ViewLux microplate reader, 525 nm excitation, 598 nm emission. NOTES (numbers refer to Sequence numbers above) 1. Assays determining (E)-2-(4-mercaptostyryl)-1,3,3-trimethyl-3H-indol-1-ium (MSTI) reactivity were performed as previously described in the literature with modifications for the quick identification of compounds reacting with thiol. In brief, 4 uL of MSTI or positive control Acetyl-MSTI (final concentrations of 4 uM and 4 uM, respectively) in assay buffer (2% DMSO in 1X PBS pH 7.4) was dispensed into all wells of a 1536-well assay plate (solid-bottom black plate; Greiner Bio One, Monroe, NC). 2. A Wako Pin-tool (Wako Automation, Richmond, VA) was used to transfer 16 nL of compounds (consisting of 7-plates in qHTS format, final concentration range 18.3 nM to 114 uM) or control MLS001163887 (final concentration range 1.22 nM to 40 uM). 3. Plates were centrifuged (121xg, 15 seconds) and incubated for 1 hour at room temperature protected from light. 4. Samples were read for fluorescence (Ex/Em = 525(20)/598(25) nm) on a ViewLux CCD imager (PerkinElmer). Data were normalized to Acetyl-MSTI (0% activity) and MSTI (100% activity) and the resulting percent inhibition data were fitted to a 4-parameter Hill equation using NCATS in-house software.
row,Structure (SMILES),outcome
1,COc1ccc2[nH]cc(CCNCc3ccc(Br)cc3)c2c1,inactive
2,C[C@H]1CCCC(=O)CCC/C=C/c2cc(O)cc(O)c2C(=O)O1,inactive
3,O=c1ccc2cc(O[C@@H]3O[C@H](CO)[C@H](O)[C@H](O)[C@H]3O)c(O)cc2o1,inactive
4,COc1ccc2c3c1O[C@H]1[C@@H](O)C=C[C@H]4[C@@H](C2)NCC[C@@]341,inactive
5,c1ccc2sc(SNC3CCCCC3)nc2c1,inactive
6,CC1CCCC(O)CCCCCc2cc(O)cc(O)c2C(=O)O1 (configuration not stated),inactive
7,CC[C@H]1[C@@H]2C[C@H]3[C@@H]4N(C)c5ccccc5[C@]45C[C@@H](C2[C@H]5O)N3[C@@H]1O (some centres not stated),inactive

# From PubChem BioAssay AID1845226 (National Center for Advancing Translational Sciences (NCATS), 2023)
